Results on 15 compounds are retold here after PubChem BioAssay (NCI).

SMILES strings stand for the structures. Compounds without any hit were thinned out: in the full panel of roughly 83,000, 20% have a hit.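 Each cell line was grown in a 96-well plate and treated with one concentration of compound for 48 hours. Values below 10 were considered active.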 A number with no mark means an inactive call. Calls of active or inactive are those of the source.

Assay in all cases: NCI-60 one-dose screen, 48 h (100 = growth as untreated, 0 = no growth, -100 = all killed)
Holding throughout (conditions): 10 µM unless noted

In assay [1] the test system is NCI-H23 lung.
In assay [2] the test system is NCI-H226 lung.
In assay [3] the test system is NCI-H322M lung.
Assay [4] has as its system HOP-62 NSCLC.
Assay [5] has as its system NCI-H460 lung.
The test system of assay [6] is HOP-92 NSCLC.
The test system of assay [7] is NCI-H522 lung.
In assay [8] the test system is A549/ATCC NSCLC.
For assay [9], the system named is 786-0 renal.

As to `CCCCCCCCNC(C)C(O)c1ccc(SC(C)C)cc1` (stereo not given), the growth was 74.2% in assay [1]; 96% in assay [2]; 87.9% in assay [3]; 85% in [4]; -37.7% (active) in assay [5]; -28.1% (active) in assay [6]. For the same compound, the growth is 12.1% in assay [7], 98.8% in assay [8] and -14.9% (active) in assay [9].
Consider `CC(=O)c1cc(C(=O)c2ccc3c(c2)Sc2ccccc2N3)c2c(C)cccn12`, for which the growth in assay [1] is 27%; in assay [2], 47.8%; in assay [3] it was 37.4%; in assay [4] it was 19.1%; in [5] it was 6.41% (active); in assay [6], 94%. For the same compound, the growth in assay [7] was 12.5%; in [8] it was 19.5%; in [9], 4.46% (active).
As to `Cc1ccc(NC(=O)c2[nH]c(SCCN(C)C)nc2-c2ccc(F)cc2)cc1C#Cc1cnc2cccnn12`, the growth is 66.7% in assay [1]; 55.9% in assay [2]; 48.1% in assay [3]; -8.9% (active) in assay [4]; -69.4% (active) in assay [5]; 80.4% in [6]. Moreover, the growth in assay [7] is 1.49% (active); in assay [8], 5.21% (active); in [9], -67.1% (active).
As for `CCCCN(CCCC)CCC(=O)c1ccc(OC)c2ccccc12`, the growth in assay [1] was 111%; in assay [2], 95.7%; in [3], 104%; in [4] it was 101%; in [5], 109%; in [6], -13.7% (active). The growth in assay [7] is 90.6%; in assay [8], 80.1%; in assay [9], 65.5%.
Regarding `Cc1nc2c(-c3cnc(N)nc3)nc(N3CCOCC3)nc2n1C(C)C`, the growth is 16.5% in [1]; -1.05% (active) in [2]; -5.38% (active) in assay [3]; -12.7% (active) in assay [4]; 12.2% in assay [5]; -17.2% (active) in [6]. In addition, the growth was 4.22% (active) in [7], -1.09% (active) in assay [8] and -8.16% (active) in assay [9].
With `COc1cc(/C=C/C(=O)c2c(C)nc3ccccc3c2C)ccc1OCCCOc1cc2c(cc1OC)C(=O)N1CCC[C@H]1C=N2`, the growth is -19.5% (active) in assay [1]; -4.56% (active) in [2]; -58.6% (active) in [3]; -6.66% (active) in assay [4]; -61% (active) in assay [5]; -45.1% (active) in assay [6]. In addition, the growth in [7] was -56.9% (active); in assay [8], 2.42% (active); in assay [9], -47.9% (active).
In the case of `Cc1n(Cc2ccc3ccccc3n2)cc[n+]1Cc1ccc2ccccc2c1`, the growth in [1] is 2.01% (active); in [2], 12.7%; in assay [3], 26%; in assay [4] it was 13.3%; in assay [5] it was 10.2%; in assay [6], -6.1% (active). In addition, the growth in assay [7] is 3.95% (active); in assay [8], 33.5%; in assay [9] it was 63.3%.
On to `COc1ccc(/C=C(/C(=O)N2CCN(c3ccccc3)CC2)c2cc(OC)c(OC)c(OC)c2)cc1N`, for which the growth was 39.4% in assay [1]; 40.5% in assay [2]; 49.8% in assay [3]; 30.4% in assay [4]; 6.98% (active) in assay [5]; 92.2% in assay [6]. Further, the figures for the growth in [7], in assay [8] and in [9] were 3.2% (active), 24% and 25.7%, respectively.
For `CCCCCCCCCCCCCC(=S)NCCCC[C@H](NC(=O)OCc1ccccc1)C(=O)Nc1ccccc1`, the growth is 37.2% in [1]; 60.8% in [2]; 95.2% in assay [3]; 58.4% in [4]; 45.5% in assay [5]; 19.8% in assay [6]. The growth in [7] is 27.6%; in assay [8], 49.3%; in assay [9] it was 48.8%.
Turning to `COc1ccc(/C=C/C(=O)c2ccc(NC(=O)CSc3nnc(-c4ccc(OC)cc4)n3-c3ccccc3)cc2)cc1`, the growth in [1] is 99.2%; in assay [2], 99.2%; in [3], 103%; in assay [4], 101%; in assay [5] it was 107%; in [6], 106%. For the same compound, the growth is 91.4% in [7], 80.2% in assay [8] and 102% in [9].
Consider `COc1ccc2nc(NC(=O)/C(=C/c3cc(OC)c(OC)c(OC)c3)c3ccc(OC)c(OC)c3)sc2c1`, for which the growth in [1] is 93.2%; in [2] it was 80.2%; in [3], 82.5%; in assay [4] it was 87.8%; in assay [5] it was 111%; in assay [6] it was 74.3%. Also, the results for the growth in assay [7], in assay [8] and in assay [9] were 78.1%, 85.6% and 100%, respectively.
On to `C/C(=N\NC(=S)N1CCCCC1)c1ccccn1`, for which the growth in assay [1] was 30.8%; in assay [2], 7.07% (active); in assay [3], 4.53% (active); in assay [4], 21%; in [5] it was -23.9% (active); in assay [6] it was -1.04% (active). Besides, the growth is 11.5% in [7], 9.13% (active) in assay [8] and 15.5% in assay [9].
For `C[C@]12CCc3nc(Nc4ccc(O)cc4)sc3C1=CC[C@@H]1[C@@H]2CC[C@]2(C)/C(=N/NC(N)=S)CC[C@@H]12`, the growth is 1.05% (active) in assay [1]; 55.4% in [2]; 4.16% (active) in [3]; -24.5% (active) in assay [4]; -72% (active) in assay [5]; -19.3% (active) in assay [6]. Moreover, the growth is -55.2% (active) in [7], -26.7% (active) in assay [8] and -73.6% (active) in assay [9].
As to `O=NN(CC(=O)NNc1ccccc1)CC(=O)NNc1ccccc1`, the growth is 103% in [1]; 85.9% in [2]; 85% in assay [3]; 87.8% in [4]; 66.2% in assay [5]; 88.5% in [6]. The growth was 52% in [7], 65.9% in assay [8] and 90.9% in [9].
With `O=C(Nc1ccc2[nH]c3ccccc3c2c1)c1ccccc1Cl`, the growth is 67.7% in assay [1]; 81.1% in [2]; 56.4% in assay [3]; 45.1% in assay [4]; 22.5% in assay [5]; 76.1% in assay [6]. Moreover, the growth in assay [7] is 15.7%; in assay [8] it was 40.5%; in assay [9], 62.1%.
